Each structure is given as a SMILES string. About 83,000 compounds went through this panel and 20% of them were active in at least one assay; those are over-represented in the sample as a whole.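 Compound tested at a single concentration for 48 hours in 96-well plates; a percent growth value below 10 was scored as active.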 The source made the active and inactive calls.

The subject of the assay is HL-60(TB) leukemia. Briefly: NCI-60 one-dose screen, 48 h (100 = growth as untreated, 0 = no growth, -100 = all killed). The conditions noted are these: 10 µM unless noted.
Take `COc1cc(OC)c(/C=C/c2ccc3ccccc3[n+]2C)c(OC)c1`: the growth is -29.5% (active).

`C=C1C(=O)O[C@H]2[C@H]1CC/C(COC(=O)c1cn(C)c3ccccc13)=C\CC[C@@]1(C)O[C@@H]21`: the growth was 2.98% (active).

For `CC(C)=CCC[C@H](C)c1ccc(C)c2c1OCN(CCO)C2`, the growth is 90.8% (inactive).

On to `Cc1cccc(-c2cn3ccnc3c(-c3ccc4ncn(Cc5ccccc5)c4c3)n2)c1`, for which the growth was 81.8% (inactive).

Consider `COC1=C(C)C(=O)c2c(c(CCCl)c3n2CCC3O)C1=O` (stereo not given), for which the growth was 50.3% (inactive).

In the case of `CCC(=O)c1ccc(Cl)s1`, the growth was 70.4% (inactive).

Consider `CN(C)c1nc(-c2cccs2)n2nc(-c3ccco3)cc2n1`, for which the growth is 95.3% (inactive).

In the case of `CCn1c(Sc2nnc(NC(C)=O)s2)nc2c1c(=O)n(C)c(=O)n2C`, the growth was 124% (inactive).

Regarding `Cc1cc2ccccn2c1C(=O)c1ccc(C(=O)c2ccccc2)cc1`, the growth is -14.6% (active).

As for `CCCN1C(=O)N(CCC)C2C1NN=c1s/c(=C3\C(=O)N(C(C)C)c4ccccc43)c(=O)n12` (stereo not given), the growth was 0.788% (active).

As to `O=[N+]([O-])C1=C(c2ccccc2)SC=C(c2ccccc2)S1`, the growth was 70.9% (inactive).

For the compound `C=C1C(=O)O[C@H]2[C@H]1CC/C(CNC(=O)c1cccc3ccccc13)=C\CC[C@@]1(C)O[C@@H]21`, the growth was -23.9% (active).

With `Cc1ccc(-c2csc(N(C(=O)N3CCN(c4cc5c(cc4F)c(=O)c(C(=O)O)cn5C4CC4)CC3)c3ccccc3)n2)cc1`, the growth is 1.91% (active).

Consider `N#Cc1c(Cl)nc(SCC2CO2)nc1-c1ccccc1` (stereo not given), for which the growth is 105% (inactive).

With `O=c1nc(Nc2cccc(Cl)c2)oc2cc(Cl)oc(=O)c12`, the growth was 26.4% (inactive).

For the compound `C=CC(C)(O)CCC1C(=C)CCC2C(C)(C)CCCC12C` (stereo not given), the growth was 82.1% (inactive).

`CNC(=O)c1cc(Oc2ccc3nc(NC(=O)Nc4ccc(C(F)(F)F)cc4)sc3c2)ccn1`: the growth was 120% (inactive).

As to `COC(=O)c1nc(N)nc(C(=O)OC)c1C(=O)c1ccc(F)cc1`, the growth is 115% (inactive).

For the compound `CSc1ccc(-c2n[nH]nc2-c2cc3ccccc3s2)cc1`, the growth is 38% (inactive).

For the compound `COc1ccc2c(c1)c(-c1nc(-c3cn(C)c4ccncc34)cs1)cn2C`, the growth was 81.7% (inactive).

As for `CC(Cc1ccco1)C(=O)NC(N)=O` (stereo not given), the growth is 87.5% (inactive).

Regarding `COc1cc2c(cc1OC)-c1ccc3cc4c(cc3c1N(CCCN(C)C)C2)OCO4`, the growth was 30.4% (inactive).

As to `COC(=O)C(C)Oc1ccc(OC#N)cc1` (stereo not given), the growth is 46.1% (inactive).

As for `CN(C)CCOc1cccc(NC2=C(Cl)C(=O)C(Nc3cccc(OCCN(C)C)c3)=C(Cl)C2=O)c1`, the growth was -51% (active).

As to `CC[C@]12C=CCN3CC[C@@]4(c5ccc(OC)cc5N(C)[C@H]4[C@@](O)(C(=O)OC)[C@@H]1OC(=O)CCC[P+](c1ccccc1)(c1ccccc1)c1ccccc1)[C@@H]32`, the growth is -53.1% (active).

With `O=C(Cn1cc(CN2C(=O)c3ccccc3S2(=O)=O)nn1)Nc1cccc(Cl)c1`, the growth is 103% (inactive).

As to `O=S(=O)(O)c1cnccn1`, the growth is 95.3% (inactive).

For the compound `CCCCCCCC/C=C\CCCCCCCCOc1ccccc1CC(=O)NCC[N+]1(C)CCOCC1`, the growth is 67.2% (inactive).

With `CCCCC[C@@H]1Cc2cc(O)c(C(=O)O)c3c2[C@H](C[C@@]2(CCCO2)O3)O1`, the growth is 86.5% (inactive).

Consider `Cc1cc(C)c(-c2cc(O)c(-c3c(C)cc(C)cc3C)cc2O)c(C)c1`, for which the growth is -24.4% (active).

With `O=c1c2ccccc2[nH]n1Cc1ccc2c(c1)OCO2`, the growth was 98.4% (inactive).

Consider `COc1cccc(NC(=O)Nc2ccc(Nc3ncnc4[nH]c(C)c(C)c34)cc2)c1`, for which the growth is 104% (inactive).

On to `CCC(=O)c1c(C)[nH]c(C)c1C`, for which the growth was 92.8% (inactive).

As for `Brc1cccc(-c2cc(-c3ccc4nccnc4c3)[nH]n2)c1`, the growth is 14.9% [25 µM] (inactive).

As for `CN1C(=O)[C@H]2c3c1cccc3[C@@]13NC(=O)O[C@H]1[C@H](CCC3(C)C)C2(C)C`, the growth is 97.9% (inactive).

`COc1cc(F)c(F)c(Nc2ccc(I)cc2F)c1NS(=O)(=O)C1(C[C@H](O)CO)CC1`: the growth was 23.9% (inactive).

In the case of `O=C(C(=O)N1CCOCC1)c1ccc(OC2OC(CO)C(O)C(O)C2O)cc1` (stereo not given), the growth was 82.7% (inactive).

As for `Cc1ccc(-c2csc(/N=C3\C(=O)Nc4ccccc43)n2)cc1`, the growth is -48% (active).

`Cc1cc2[nH]c(=O)c3c4ncccc4cn3c2cc1C`: the growth was 37.2% (inactive).

In the case of `COc1cc(C2C3=C(COC3=O)Nc3cc4c(cc32)CCC4)cc2c1OCO2` (stereo not given), the growth was 10.4% (inactive).

These data come from PubChem BioAssay (NCI).
